Test results published in the supplement of paper PMC6555819.

Tests used:
Assay in all cases: PBM binding z-score (relative to random genomic background probes); higher = stronger binding; sequences stand for … in GC…GCGATTGACAGCGTAGAATGAAGG
[1] = test system: PPARg:RXRa DBDmut IVT, anti-RXR (DBD mutation: RXRa K156A/R161A, NR concentration 270 nM, RXRa partner concentration 90 nM)
Method in brief: (§1)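 For binding z-scores, the reference was random background probes on custom Agilent 4×180K protein-binding microarrays. These arrays were incubated 1 h with ligand-free nuclear receptor dimers in PBS pH 7.4, 2% milk, 0.02% Triton X-100, 1 mM DTT, 0.2 mg/mL BSA and 0.4 mg/ml salmon testes DNA. Fluorescence was scanned after antibody detection of each partner (one per run) and regression-normalized.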

[2] = test system: PPARg:RXRa IVT, anti-PPARg (NR concentration 270 nM, RXRa partner concentration 90 nM)
Method in brief: as §1

[3] = test system: PPARg DBDmut:RXRa IVT, anti-PPARg (DBD mutation: PPARg1 K132A/R137A, NR concentration 270 nM, RXRa partner concentration 90 nM)
Method in brief: as §1

[4] = test system: PPARg DBDmut IVT, anti-PPARg (DBD mutation: PPARg1 K132A/R137A, NR concentration 270 nM)
Method in brief: as §1

[5] = test system: PPARg homodimer (NR concentration 180 nM)
Method in brief: as §1

[6] = test system: PXR:RXRa (NR concentration 270 nM, RXRa partner concentration 90 nM)
Method in brief: as §1

[7] = test system: PXR homodimer (NR concentration 270 nM)
Method in brief: as §1

[8] = test system: RARa:RXR (NR concentration 270 nM, RXRa partner concentration 90 nM)
Method in brief: as §1

[9] = test system: RARa homodimer (NR concentration 270 nM)
Method in brief: as §1

[10] = test system: RARb:RXRa (NR concentration 270 nM, RXRa partner concentration 90 nM)
Method in brief: as §1

Sequence	PBM binding z-score [1]	PBM binding z-score [2]	PBM binding z-score [3]	PBM binding z-score [4]	PBM binding z-score [5]	PBM binding z-score [6]	PBM binding z-score [7]	PBM binding z-score [8]	PBM binding z-score [9]	PBM binding z-score [10]
TTACCAAGGTGAGCTGAGGTCGTCGATCCAACTC	0.887	2.1	-0.228	-0.875	-0.188	3.92	0.167	1.43	-0.863	1.8
CTCGAAAGGTCGGTTGAGGTGAGTATTCGGATAA	0.311	0.955	-0.267	0.135	1.02	3.05	-0.0873	2.04	0.255	3.25
AGAATGTGGTTATTAAGATCAGGGAATTGCGGTC	0.321	0.232	0.301	1.09	1.35	-0.0244	0.763	0.105	1.37	0.11
AGTCAAAGTTCAGGACGAGGTAACGTCAAGCACG	-0.313	1.89	0.047	-0.603	3.18	3.06	1.42	3.01	1.63	4.25
TCATATAGGTATATGCTAGGTGAAAGTCCGATCT	2.4	1.07	0.908	1.63	0.436	0.612	0.215	0.893	0.379	0.145
CAAACTAGGTCACAGCGGTCAAAGTCCGTGCGTA	8.22	8.97	2.1	1.7	2.78	3.32	1.36	3.58	1.2	4.58
AGATGTAGGTTAAGGGTCATTCAGGTTGGTTCGC	7.33	7.46	1.97	1.04	3.44	5.52	3.11	6.2	2.4	3.66
CCGTCTGGGGCATAAGGTTACCATAAGCCAGCCC	1.52	1.84	-1.52	-1.72	0.475	0.566	-0.335	1.39	-0.41	1.84
CGTCCAAGTTCAAGGTAACGTAACAGAAAGCAGC	0.65	0.654	0.76	0.315	1.63	2.73	1.61	1.95	0.657	3.36
ACAGACAGGGGATGAAGGTAACTCAGGCTATCAT	-0.0159	0.23	0.918	0.962	0.411	0.126	0.556	-0.0712	0.0686	0.299
AGAATGAGGTTATTAGGATCAGGGAATTGCGGTC	3.64	3.55	0.306	0.466	1.24	1.38	0.752	1.57	1.06	1.53
TTACCAAGGTGTAAGGTCGTTGATGCACGCCTTG	-0.345	1.3	0.0676	-0.033	0.125	1.1	0.267	1.38	-0.417	1.09
ATCTCTAGGTACAGATAGTTCAGTGAATGCAAAT	-0.154	0.347	1.38	1.2	0.865	0.698	1.5	0.218	0.726	0.832
CGAACTAGGCCAGAACAGGACAGTGAAGGATGAT	3.99	3.44	0.251	0.0234	0.0323	-0.123	-0.145	0.379	0.0972	0.171
TAGCCTAGGTCAGATCGGGCCAGTATCCGCTATA	0.546	1.41	-0.474	-1.24	0.0691	0.834	-0.885	1.1	-1.32	3.02
CGTCCAAGGTCAGAGAGGTCAATGAATGCCGAGT	3.1	3.52	-0.295	-0.854	5.37	6.76	13.7	6.55	3.02	5.17
AGAATGAGGTTATACGTAGATCGGGGAAGAAAGT	4.33	2.22	0.772	-0.0447	1	1.43	0.718	1.92	0.264	1.58
TATACAGGGTCAAAGGCCAGAGGACGAATGTCGA	1.96	4.98	2.24	2.72	3.14	4.5	0.565	5.97	0.998	4.43
